Reference: PubChem BioAssay (NCATS)
Results filed as inconclusive are left out. Values without a mark were called inactive. The call rests on the fitted dose curve; in most records, active means well fitted inhibition curve with a large enough effect; inconclusive means small, poorly fitted or top-dose-only effect; inactive means flat fitted curve, though single readings scatter.

Target: Calcium and integrin-binding protein 1 (Homo sapiens) (UniProt Q99828)
Experiment: Primary qHTS for Identification of Calcium Integrin Binding Protein 1 (CIB1) Competitor (AID 1508620);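 further: GST tagged CIB1 binding a fluorescein labelled alphaIIb integrin peptide tracer; top concentration of the series differs between compounds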
Settings: CIB1-GST / FITC-alphaIIb peptide fluorescence polarization; series mostly up to 114 µM; activity change, negative = inhibition: at the top concentration
Summary of the method: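 Fluorescence polarization competition: CIB1-GST (1 uM final) preincubated with compound 15 min at room temperature, then FITC-labeled alphaIIb peptide (100 nM final) added for another 15 min. Polarization read at Ex 480/Em 540.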
On the % scale 0 is the no-effect control and ±100 the full control effect.

Chain of Calcium and integrin-binding protein 1 (Homo sapiens) (Q99828 whole entry, looked up): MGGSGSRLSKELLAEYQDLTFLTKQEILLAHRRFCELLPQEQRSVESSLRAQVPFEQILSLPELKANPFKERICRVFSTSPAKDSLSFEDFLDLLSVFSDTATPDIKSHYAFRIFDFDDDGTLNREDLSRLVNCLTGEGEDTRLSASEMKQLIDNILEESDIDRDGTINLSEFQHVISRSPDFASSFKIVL

Row | SMILES | activity change, negative = inhibition [%]
1 | CN(C)c1cnc2c(O)ccc(C(=O)O)c2c1 | -20
2 | O=C(Nc1ccc(-c2nc3ccccc3[nH]2)cc1)c1ccc(C(F)(F)F)cc1 | 5.85
3 | CC(C)N1Cc2ccc(Nc3nn4c(=O)c5ccccc5nc4s3)cc2C1 | 4.83
4 | Fc1cc(Nc2nc(-c3ccncc3)nc3ccccc23)ccc1-c1cccnc1 | 13.2
5 | O=C(OCC#CCSc1nnc(-c2cccc3ccccc23)o1)c1cnc[nH]1 | -5.48
